Assay outcomes as filed in PubChem.
Only some compounds are listed: those with a hit (about 2.7% of all), similar ones and a draw of the others.
TCR-CD3 inh = human TCR-CD3 binding inhibition. TAMRA-labeled TCR probe fluorescence, biochemical. 360,000 tested, 0.37% active. AID 651800. inhibition, % at 9.4 µM; in the data active = inhibition above about 19%;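 note: recombinant mutant TCR 2C K166C tagged with TAMRA read by polarization; 0% = receptor in buffer alone and 100% = receptor with positive control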
PAFAH1B2 inh = blocks human PAF acetylhydrolase 1b catalytic subunit 2. inhibition, % at 3.39 µM. recombinant PAFAH1B2, FP-rhodamine activity probe, fluorescence polarization. 340,000 tested, 1.2% active. P68402. AID 492953;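 active = inhibition above the mean of all tested compounds plus 3 SD, cut at about 24% in these data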;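 note: 0% = enzyme with DMSO and 100% = wells lacking PAFAH1B2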
Target sequence (P68402 whole entry, looked up): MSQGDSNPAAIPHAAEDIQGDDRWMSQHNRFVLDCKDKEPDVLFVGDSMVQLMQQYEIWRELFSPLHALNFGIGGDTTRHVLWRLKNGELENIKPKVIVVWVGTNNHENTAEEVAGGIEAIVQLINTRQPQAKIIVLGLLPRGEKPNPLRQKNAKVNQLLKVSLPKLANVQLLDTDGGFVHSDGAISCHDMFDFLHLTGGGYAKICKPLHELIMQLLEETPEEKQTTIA
PAFAH1B3 FP inh = PAFAH1B3 (human) inhibition; inhibition, % at 3.39 µM; 340,000 tested, 0.28% active; recombinant PAFAH1B3, FP-rhodamine probe, fluorescence polarization;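 active = inhibition above the screen-wide average of all tested compounds plus 3 SD, cut at about 25% in these data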;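 note: 0% = enzyme with DMSO only and 100% = wells lacking PAFAH1B3 protein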
Target sequence (Q15102 whole entry, looked up): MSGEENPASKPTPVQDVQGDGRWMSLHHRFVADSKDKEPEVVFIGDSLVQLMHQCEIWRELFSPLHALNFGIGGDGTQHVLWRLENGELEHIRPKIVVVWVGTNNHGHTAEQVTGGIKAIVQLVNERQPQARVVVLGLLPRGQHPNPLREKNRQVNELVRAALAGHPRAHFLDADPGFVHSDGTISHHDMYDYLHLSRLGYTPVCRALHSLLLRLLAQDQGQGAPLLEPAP
PAFAH2 FP inh = PAFAH2 (human) inhibition. 340,000 tested, 0.99% active. recombinant PAFAH2, FP-rhodamine activity probe, fluorescence polarization. Q99487. inhibition, % at 3.39 µM;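 active = inhibition above the mean over all tested compounds plus 3 SD, cut at about 30% in these data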;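 note: inhibitors block probe labeling of enzyme so polarization drops; 0% = enzyme with DMSO and 100% = wells lacking PAFAH2 protein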
pPAFAH inh = pPAFAH (human) enzyme inhibition. inhibition, % at 3.39 µM. AID 463082. Q13093. 330,000 tested, 1.5% active. recombinant pPAFAH, FP-rhodamine probe fluorescence polarization;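 active = inhibition above the mean inhibition across the screen plus 3 SD, cut at about 25% in these data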;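 note: inhibitors block binding of the rhodamine activity-based probe so polarization drops; 0% = enzyme with DMSO and 100% = wells lacking pPAFAH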
pPAFAH FP conf = confirmation of human plasma PAF acetylhydrolase (pPAFAH) inhibitors | shares compounds with pPAFAH inh | recombinant pPAFAH, FP-Rh probe fluorescence polarization | inhibition, % at 3.39 µM | 2,300 tested, 72% active;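 active = mean inhibition of the triplicate above the hit cutoff set for the earlier primary screen, cut at about 25% in these data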;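 note: 0% = enzyme with DMSO and 100% = wells lacking pPAFAH enzyme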
* marks the source's active call; other numbers are inactive results; nt = no result given.

SMILES	TCR-CD3 inh	PAFAH1B2 inh	PAFAH1B3 FP inh	PAFAH2 FP inh	pPAFAH inh	pPAFAH FP conf
Cc1cccc(C)c1NC(=O)CSc1nnc(-c2ccco2)c(-c2ccco2)n1	nt	4	18	45*	58*	23
CCOc1ncccc1C(=O)OCC(=O)Nc1cc(C)ccc1C	0	1	-6	13	24	nt
O=c1oc2c(CN3CCCCC3)c(O)ccc2c2c1CCCC2	3	-1	-5	0	38*	5
Cc1ccc(NS(=O)(=O)c2ccc3[nH]c(=O)oc3c2)c(C)c1	6	7	-2	1	75*	71*
O=C(CN1C(=O)/C(=C/c2ccco2)SC1=S)Nc1ccc(C(=O)O)c(O)c1	-2	-1	7	9	41*	14
O=C(CSCc1n[nH]c(=O)[nH]1)NCCOc1cccc(Oc2ccccc2)c1	-5	7	7	0	36*	7
COc1ccc(-c2csc(NC(=O)c3ccccc3NS(=O)(=O)c3ccc(C)cc3)n2)cc1	6	15	6	36*	39*	49*
CCCCCC(=O)Cc1cc(O)cc2c1C(=O)Oc1cc(O)c(C(=O)O)c(CCCCC)c1O2	nt	nt	nt	nt	43*	59*
c1ccc(CNC2=NCCCCC2)cc1	-6	-4	-7	3	-4	nt
CCOC(=O)C1Nc2ccc(Br)cc2C2C=CCC12 (stereo unspecified)	-4	6	12	14	35*	4
Cn1cnc(S(=O)(=O)N2CCN(C(c3ccc(F)cc3)c3ccc(F)cc3)CC2)c1	11	9	3	11	11	nt
Cc1oc2c(c1C(=O)c1ccccc1)C(=O)C(=O)c1ccccc1-2	-6	6	16	34*	36*	25*
COc1cc(NC(=O)Cc2ccccc2)c(C(=O)O)cc1OC	-2	9	0	3	2	nt
COc1ccc(/C=N/NC(=O)CN(Cc2ccccc2)S(=O)(=O)c2ccc3c(c2)OCCO3)cc1	-1	-1	-3	-5	16	nt
O=c1ccc2c(-c3ccccc3)c3ccc(O)cc3oc-2c1	-40	47*	39*	60*	53*	47*
O=C(/C=C/c1ccco1)NC(=S)Nc1ccc(N2CCCC2)cc1	11	2	1	1	47*	14
COc1ccc(CNC(=O)COC(=O)CCCOc2ccc(Cl)cc2Cl)cc1	-6	2	5	1	35*	20
COc1ccc(CNC(=O)[C@@H](Cc2ccccc2)NC(=O)[C@H]2O[C@@H](n3cnc4c(=O)[nH]c(N)nc43)[C@H](O)[C@@H]2O)cc1	-3	nt	nt	nt	nt	nt
Cc1nc2ccc(F)cc2cc1C(=O)Nc1ccc(Cl)c(Cl)c1	8	0	-6	-10	42*	2
O=C(NC(=S)N1CCCCC1c1cccnc1)c1ccc(Br)cc1 (stereo unspecified)	-5	6	3	8	3	nt
Cc1ccc(CCN2C(Nc3ccccc3)=NC[C@@H]2C)cc1	3	4	7	1	6	nt
O=C1CCCC2=C1C(c1ccc(O)c(O)c1)Nc1ccc3ccccc3c12 (stereo unspecified)	4	6	3	5	36*	31*
CCCN1CCCCC(NC(=O)OC(C)(C)C)C1=O (stereo unspecified)	4	nt	nt	nt	nt	nt
CCNc1ccc(Br)cc(C(=O)/C=C/c2ccc3c(c2)OCO3)c1=O	7	4	9	36*	48*	17
CCOc1ccccc1C=C1SC(=S)N(CC)C1=O	4	-3	12	-2	nt	nt
SMILES	TCR-CD3 inh	PAFAH1B2 inh	PAFAH1B3 FP inh	PAFAH2 FP inh	pPAFAH inh	pPAFAH FP conf
CCOc1ccc2nc3cc(NCc4ccc(OC)cc4)ccc3c(N)c2c1	nt	5	18	12	38*	11
O=C(O)CSc1cc(C(=O)c2ccccc2O)cn2c(=O)c3c(-c4ccccc4)csc3nc12	0	-5	8	-14	65*	72*
Cc1c2ccccc2nc2c(F)c(NCCO)c(F)c(F)c12	16	14	19	25	37*	14
O=C(CN1C(=O)C(=O)N(C2CCCC2)C1=O)Nc1ccc(Cl)cc1C(F)(F)F	-7	7	14	0	7	nt
O=C(COC(=O)CNC(=O)c1ccccc1)Nc1ccc(F)c([N+](=O)[O-])c1	5	-1	6	1	37*	5
O=C(COC(=O)c1cccc(S(=O)(=O)N2CCc3ccccc3C2)c1)NCc1ccco1	4	10	1	-1	23	nt
CCOc1ccc(CCN2C(=S)N([C@@H](CC(C)C)CN3CCCC3CN3C(=S)NC[C@@H]3Cc3ccccc3)C[C@@H]2CC(C)C)cc1 (stereo partly specified)	0	nt	nt	nt	nt	nt
CC(C(=O)Nc1ccc(C(=O)O)c(O)c1)N1C(=O)/C(=C\c2ccco2)SC1=S (stereo unspecified)	nt	8	16	18	38*	13
Cc1cc(C)c(S(=O)(=O)/N=C2\C=C(Nc3ccc(C(=O)O)cc3)C(=O)c3ccccc32)c(C)c1	3	26*	60*	36*	42*	40*
O=C(CCC(=O)N1CCOc2ccccc21)Nc1cc(F)ccc1F	2	-3	4	1	6	nt
COc1cccc(SCc2noc(C(=O)NC(C)C)c2C(=O)NC(C)C)c1	5	2	11	0	1	nt
Cc1cc(SCC(=O)N/N=C/c2ccc(O)c(O)c2O)c(C)cc1Br	11	-6	13	2	57*	75*
COc1ccc(NS(=O)(=O)c2cccc(C(=O)NN=Cc3cc(Br)c(O)c(Br)c3)c2)cc1	7	10	8	28	61*	69*
Cc1nn(-c2ccccc2)c(C)c1C(=O)OC(C)C(=O)NC1CCCCC1C (stereo unspecified)	-4	6	9	3	4	nt
COc1cc2[nH]c3c(N4CCN(c5ccccn5)CC4)ncnc3c2cc1OC	nt	4	7	-3	70*	58*
O=C(NC1(O)C(=O)c2ccccc2C1=O)c1c(Cl)cccc1Cl	-10	nt	nt	nt	7	nt
Cc1nnc(NC(=O)c2sc3nc(-c4cccs4)cc(C(F)(F)F)c3c2N)s1	4	2	11	15	70*	73*
Cc1ccc(NC(=O)C(C)OC(=O)CCC2CCCCC2)cc1 (stereo unspecified)	5	7	6	3	43*	8
CC(C)(CO)[C@@H](O)C(=O)NCCC(=O)O	nt	8	0	-2	1	nt
COc1ccc2oc(C(=O)Nc3ccccc3N3CCOCC3)c(C)c2c1	-1	-1	2	5	-5	nt
COc1ccc(C=NNc2ccc(S(=O)(=O)Nc3ccccc3C(=O)O)cc2[N+](=O)[O-])c(OC)c1	nt	34*	29*	56*	63*	91*
O=C(CCCN1C(=O)/C(=C\c2ccco2)SC1=S)Nc1ccc(O)cc1C(=O)O	8	19	3	39*	68*	11
